KCNQ2 pot – potentiators of rat KCNQ2 potassium channel. hit rate 0.54% among 310,000. B-score at 10 µM. Potassium voltage-gated channel subfamily KQT member 2 (Rattus norvegicus), O88943. CHO-K1 KCNQ2, FluxOR thallium flux fluorescence; hits give high values;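 active = fluorescence ratio B-score at least 3 SD of library B-scores, with initial fluorescence B-score within 3 of them, cut at about 5.3 in these data; same plate scores as AID 2156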;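 also: B-score of peak minus minimum over baseline fluorescence ratio after K+ and Tl+ stimulus; positive B-score means potentiation of KCNQ2 with more thallium influx and brighter signal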
KCNQ2 inh – rat KCNQ2 potassium channel inhibitors, primary screen, cell-based, CHO-K1, FluxOR thallium flux, B-score | Potassium voltage-gated channel subfamily KQT member 2 (Rattus norvegicus), O88943 | 20 min; hits give low values | B-score at 10 µM | hit rate 1.1% among 310,000;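 active = fluorescence ratio B-score at most minus 3 library SDs, with starting brightness B-score within 2 library SDs, cut at about -5.5 in these data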
* hit, by the source's call; i = inactive; · = no result given. This is a sample that favours compounds with a hit; in the whole collection about 1.6% have one here.

SMILES	KCNQ2 pot	KCNQ2 inh
COc1cc(/C=N/NC(=O)c2cccnc2)ccc1OS(=O)(=O)c1cc(C)ccc1C	1.6	i
COC(=O)c1c(-c2ccc(Br)cc2)csc1NC(=O)Cc1ccc(OC)c(OC)c1	·	i
CC(C)c1nc(SCC(=O)N2CCCc3ccccc32)c2c(=O)n(C)c(=O)n(C)c2n1	0.99	i
Cc1ccc(Oc2cc(C)nc(-c3ccccc3O)n2)cc1	·	i
CS(=O)(=O)N1CCc2ccc(NC(=O)C3CCCO3)cc2C1 (centres undefined)	1.4	i
Cc1cc(Oc2ccc(C)c(Cl)c2)nc(SCC(=O)c2ccccc2)n1	7*	i
O=C(Nc1cccc(NC(=O)c2ccco2)c1)c1cccc(Br)c1	1.4	i
S=c1nc(-c2ccccc2)n(-c2ccccc2)[nH]1	0.07	i
Cc1ccc(C(c2nnnn2C2CCCC2)N2CCN(c3nc4ccccc4s3)CC2)cc1 (centres undefined)	-6.4	-6.4*
CC1Cc2cccc3c(O)c(C(=O)c4nn[nH]n4)c(=O)n1c23 (centres undefined)	1.3	i
Cc1ccc(N2C(=O)N(CC(=O)Nc3cc(F)ccc3C)C(=O)C2C)cc1 (centres undefined)	2.4	i
CCCCOP(=O)(OCCCC)C(Nc1ccc(C(=O)OCC)cc1)c1ccncc1 (centres undefined)	-5.7	-5.7*
COC(=O)c1c(-c2ccccc2)csc1NC(=O)CSc1ncnc2sc(C)c(C)c12	-5.6	-5.6*
O=C(C1=C[C@@H](c2csc3ccccc23)C[C@@H](OCc2ccc(CO)cc2)O1)N1CCN(Cc2ccccc2)CC1	-6.2	-6.2*
CC12CCC(c3c(C(=O)O)nn(-c4ccccc4)c31)C2(C)C (centres undefined)	0.88	i
Cc1ccccc1CNS(=O)(=O)c1ccccc1[N+](=O)[O-]	0.52	i
O=C(Nc1ccccc1N1CCCC1)C1CCN(C(=O)c2ccc(F)cc2)CC1	·	i
Cc1ccc(NC(=O)c2ccc(Cl)c(S(=O)(=O)N3CCCC3)c2)nc1	0.52	i
CSCCC(C)N1CCC(Oc2ccc(C(=O)N3CCCC3)cc2)CC1 (centres undefined)	·	i
CCn1c2ccccc2c2cc(NC(=O)C(C)Oc3ccc(OC)cc3)ccc21 (centres undefined)	-6.2	-6.2*
O=C(C1=C[C@H](C2CCCCC2)C[C@H](OCc2ccc(CO)cc2)O1)N1CCOCC1	·	i
Cc1cccc(C(=O)c2cnc3ccccc3c2-c2ccccc2)c1	-6.4	-6.4*
COc1ccc2nc(/N=C/c3c(C)[nH]n(-c4ccc(C)cc4C)c3=O)sc2c1	20*	i
COc1ccccc1NC(=O)OC(C)c1ccc(Cl)cc1 (centres undefined)	-5.8	-5.8*
O=C(NC1CCCC1)C1CCN(C(=O)c2ccccc2Cl)CC1	·	i
SMILES	KCNQ2 pot	KCNQ2 inh
Cc1cccnc1NC(=O)CSc1nnc(CNC(=O)c2cccc([N+](=O)[O-])c2)n1C	0.54	i
Cc1cccc(OC(C)C(=O)Nc2ccccc2C(=O)N2CCCCC2)c1 (centres undefined)	·	i
COc1ccc(CN(C)Cc2c(O)ccc3cc(Br)ccc23)cc1OC	·	i
Cc1ccc(NC(=S)N(Cc2ccco2)C(C)c2cccs2)c(Cl)c1 (centres undefined)	-6.2	-6.2*
COc1ccc(NC(=O)CC(=O)Nc2ccc(OC)cc2)cc1	·	i
O=c1c2ccccc2c(C=NCCCN2CCOCC2)c(O)n1Cc1ccc2c(c1)OCO2	0.1	i
NC(=O)c1ccccc1NC(=S)NC(=O)c1ccc(Br)o1	·	i
CCCCCCCCCCn1c2c(c(=N)c3c1CCC3)CCC2	32*	i
CCN1C(=O)N[C@H](c2ccccc2)C(C(C)=O)=C1C	2	i
CSCC(=O)N1CCCC(N2CCN(c3cccc(C(F)(F)F)c3)CC2)C1 (centres undefined)	-6.8	-6.8*
CCSc1nc(O)cc(=O)[nH]1	·	i
O=C(COc1cccc(Br)c1)N/N=C1\CCCc2ccccc21	·	i
Nc1ccc2c(c1)nc(Cc1ccccc1)n2CCO	·	i
Cc1cc(NS(=O)(=O)c2ccc(Nc3nc(-c4sc(NC(=O)c5ccccc5)nc4C)cs3)cc2)no1	-13	-13*
Oc1ccc(/C=N/Nc2nc(N3CCCC3)nc(N3CCCC3)n2)cc1O	·	i
C/C(=N\Nc1nc(C)c(C)s1)c1ccc([N+](=O)[O-])cc1	5.4*	i
CCOC(=O)c1sc(NC(=S)NC(=O)c2ccco2)nc1C	5.7*	i
Cc1[nH]n(-c2ccccc2)c(=O)c1Sc1ccc(Cl)cc1	1.1	i
CO/N=C/c1ccc(OC)c(Oc2nc(OC)cc(OC)n2)c1	·	i
Cc1ccc(-c2cc(-c3ccc(Cl)cc3)c(C#N)c(N)n2)o1	-6.8	-6.8*
Cc1ccccc1OCC(=O)Nc1cccc(Cl)c1C	0.3	i
CCC(Cc1ccccc1)NS(=O)(=O)c1ccc2c(c1)NC(=O)C(C)S2 (centres undefined)	·	i
N#CC1=C(N)N(c2ccccc2)C(c2ccco2)C1(C#N)C#N (centres undefined)	·	i
Cc1cc(C(=O)Nc2ccc([N+](=O)[O-])cn2)cs1	·	i
Cc1ccc(/C=C/C(=O)c2ccccc(=O)c2O)c(C)c1	5.9*	i
SMILES	KCNQ2 pot	KCNQ2 inh
Cc1cccc(C(=O)OCC(=O)N(C)c2ccccc2)c1C	·	i
Cc1ccc(NC(=O)[C@H](C)NC(=O)C2CCN(C(=O)[C@@H](N)CC(C)C)CC2)cc1	0.68	i
COc1ccc2nc(-n3c(C)ccc3C)sc2c1	0.47	i
O=C(C[n+]1ccccc1)Nc1ccccc1Br	·	i
O=S(=O)(c1ccc(C(F)(F)F)cc1)N1CCN(CCc2ccccc2)CC1	0.95	i
CCn1nc(C)c(NC(=O)CC23CC4CC(CC(C4)C2)C3)c1C	21*	i
Cc1ccc(S(=O)(=O)N2CCC3(CC2)OCCO3)s1	·	i
Clc1ccccc1Cn1c(/C=C/c2ccco2)nc2ccccc21	-7	-7*
O=c1cc(CN2CCN(S(=O)(=O)c3ccc4c(c3)OCCO4)CC2)c2ccc(O)cc2o1	-5.6	-5.6*
CCc1nc2sccc2c(=O)[nH]1	·	i
CCOc1cc(/C=N/NC(=O)C2CCCC2)ccc1OC(C)C	·	i
CC(OC(=O)Cn1[nH]c(=O)c2ccccc2c1=O)C(=O)NC1(C#N)CCCCC1 (centres undefined)	1.1	i
Cc1cc(C)c2nc(NCCCNC(=S)NCCCN(C)C)c(C#N)cc2c1	-7.3	-7.3*
CCCOc1ccc(-c2nc(N3CCN(C)CC3)c3ccccc3n2)cc1	-6.7	-6.7*
Cc1c(Cc2ccccc2)c(=O)oc2c(C)c(OC(C)C(=O)N[C@@H](Cc3ccccc3)C(=O)O)ccc12 (some centres undefined)	-7.7	-7.7*
COc1ccc(CCNC(=O)C(NS(=O)(=O)c2cccc3nsnc23)C(C)C)cc1OC (centres undefined)	0.28	i
O=C(O)c1ccc(NC(=S)N2CCCCC2)cc1	0.58	i
CCN1CCN(CCCNC(=O)CCC(=O)N2CC(C)Oc3ccc(C)cc32)CC1 (centres undefined)	·	i
O=C(CN(c1cccc(Cl)c1)S(=O)(=O)c1ccc(Cl)cc1)N1CCc2ccccc2C1	-6.5	-6.5*
O=C(c1ccc(Cl)cc1)c1oc2ccccc2c1CS(=O)c1ccccc1 (centres undefined)	-5.7	-5.7*
COc1ccc(NC(=O)CCNS(=O)(=O)c2cc(Br)ccc2Br)cc1S(N)(=O)=O	0.81	i

High-throughput results: PubChem BioAssay, Johns Hopkins Ion Channel Center
